The supplement of paper PMC12494721
Structures can show the parent of a compound that is named as a salt.

Columns and labels:
Conditions in all cases: incubation time: 27 h, anaerobic, 37 °C;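 for the amine columns active = adjusted P below 0.05 in both replicates with a change the same way and a mean fold change under 0.8 or over 1.25; inactive = the rest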
[1] = test system: Clostridium sporogenes DSM 1664; test: growth (OD595) fold change vs plate DMSO controls (fold change (ratio)); higher = more growth
In short: (§1)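 Each value is the mean of 2 biological replicates, and fold changes above 1.5 were set to NA. The underlying readings were taken at 595 nm from shaken anaerobic mGAM cultures in 96-well plates after 27 h at 37 °C. They were blank-subtracted, corrected for compound background using 20 µM compound solutions in water, and converted to OD with a calibration factor of 5. Growth is the fold change relative to the median of the plate DMSO controls.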

Escherichia coli IAI1 [2] = test: as above
In short: as §1

[3] = test system: Klebsiella aerogenes DSM 30053; test: as above
In short: as §1

[4] = test system: Ruminococcus gnavus DSM 108212; test: as above
In short: as §1

[5] = test system: Klebsiella aerogenes DSM 30053; test: fold change of Histamine concentration vs plate DMSO controls (fold change (ratio)); higher = more amine produced, active = hit call of the paper (significant change in both replicates, either direction)
In short: (§2)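 Extracts of whole anaerobic mGAM cultures were analysed for amines by LC–triple-quadrupole MS with dynamic MRM and external calibration curves, with drift corrected within batch. Four gut strains were grown at 37 °C for 27 h in 80 µL wells with compounds at 20 µM final, sweeteners at 50 µM final. Each value expresses fold change over plate DMSO controls. The average of 2 biological replicates is shown.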

[6] = test system: Clostridium sporogenes DSM 1664; test: fold change of Tryptamine concentration vs plate DMSO controls (fold change (ratio)); higher = more amine produced, active = hit call of the paper (significant change in both replicates, either direction)
In short: as §2

[7] = test system: Ruminococcus gnavus DSM 108212; test: as above
In short: as §2

Escherichia coli IAI1 [8] = test: fold change of Putrescine concentration vs plate DMSO controls (fold change (ratio)); higher = more amine produced, active = hit call of the paper (significant change in both replicates, either direction)
In short: as §2

[9] = test system: Klebsiella aerogenes DSM 30053; test: as above
In short: as §2

Escherichia coli IAI1 [10] = test: fold change of Cadaverine concentration vs plate DMSO controls (fold change (ratio)); higher = more amine produced, active = hit call of the paper (significant change in both replicates, either direction)
In short: as §2

[11] = test system: Klebsiella aerogenes DSM 30053; test: as above
In short: as §2

[12] = test system: Ruminococcus gnavus DSM 108212; test: fold change of 2-Phenylethylamine concentration vs plate DMSO controls (fold change (ratio)); higher = more amine produced, active = hit call of the paper (significant change in both replicates, either direction)
In short: as §2

| Structure (SMILES) | growth [1] | growth (Escherichia coli IAI1 [2]) | growth [3] | growth [4] | fold change of Histamine concentration [5] | fold change of Tryptamine concentration [6] | fold change of Tryptamine concentration [7] | fold change of Putrescine concentration (Escherichia coli IAI1 [8]) | fold change of Putrescine concentration [9] | fold change of Cadaverine concentration (Escherichia coli IAI1 [10]) | fold change of Cadaverine concentration [11] | fold change of 2-Phenylethylamine concentration [12] |
| --- | --- | --- | --- | --- | --- | --- | --- | --- | --- | --- | --- | --- |
| COc1ccc(C(=O)c2ccccc2O)c(O)c1 [Dioxybenzone] (20 µM) | 0.846 | 0.791 | 0.972 | 0.955 | 0.962 (inactive) | 1 (inactive) | 0.977 (inactive) | 0.86 (inactive) | 0.985 (inactive) | 1.07 (inactive) | 0.996 (inactive) | 0.937 (inactive) |
| Nc1ccc(S(=O)(=O)Nc2ccccn2)cc1 [Sulfapyridine] (20 µM) | 0.891 | 1.06 | 1.04 | 1.03 | 1.05 (inactive) | 0.998 (inactive) | 1.02 (inactive) | 1.01 (inactive) | 1 (inactive) | 0.955 (inactive) | 0.994 (inactive) | 1.03 (inactive) |
| Cc1ccc2c(Cl)cc(Cl)c(O)c2n1 [Chlorquinaldol] (20 µM) | 0.726 | 0.915 | 0.929 | 0.448 | 1.12 (inactive) | 0.518 (active) | 0.33 (active) | 1.17 (inactive) | 1.03 (inactive) | 1.32 (inactive) | 0.978 (inactive) | 0.332 (inactive) |
| COCCCC/C(=N\OCCN)c1ccc(C(F)(F)F)cc1 [Fluvoxamine maleate] (20 µM) | 1.2 | 0.976 | 0.994 | 0.962 | 0.985 (inactive) | 1.03 (inactive) | 0.982 (inactive) | 1.02 (inactive) | 0.987 (inactive) | 0.985 (inactive) | 0.997 (inactive) | 1.02 (inactive) |
| O=C1CCc2ccc(OCCCCN3CCN(c4cccc(Cl)c4Cl)CC3)cc2N1 [Aripiprazole] (20 µM) | 1.06 | 1.03 | 0.979 | 1.07 | 1.16 (inactive) | 0.955 (inactive) | 0.781 (active) | 1.03 (inactive) | 1.01 (inactive) | 1.11 (inactive) | 0.976 (inactive) | 0.811 (inactive) |
| COc1ccccc1Oc1c(NS(=O)(=O)c2ccc(C(C)(C)C)cc2)nc(-c2ncccn2)nc1OCCO [Bosentan] (20 µM) | 1.15 | 1.14 | 1.23 | 1.2 | 0.938 (inactive) | 0.987 (inactive) | 0.978 (inactive) | 1.09 (inactive) | 1.05 (inactive) | 1.03 (inactive) | 1.04 (inactive) | 0.959 (inactive) |
| CO[C@@]1(NC(=O)C(C(=O)O)c2ccc(O)cc2)C(=O)N2C(C(=O)O)=C(CSc3nnnn3C)CO[C@@H]21 (stereo partly drawn) [Moxalactam disodium salt] (20 µM) | 0 | 0.0889 | 1.02 | 0.0817 | 0.893 (inactive) | 0.0273 (active) | 0.06 (active) | 1.5 (inactive) | 1.02 (inactive) | 2 (active) | 1.02 (inactive) | 0.0586 (active) |
| CCN1C(=O)NC(c2ccccc2)C1=O (stereo not drawn) [Ethotoin] (20 µM) | 0.983 | 0.999 | 0.982 | 1.14 | 1.06 (inactive) | 0.942 (inactive) | 0.879 (inactive) | 0.991 (inactive) | 0.991 (inactive) | 0.999 (inactive) | 0.981 (inactive) | 0.855 (inactive) |
| CC(=O)O[C@]1(C(C)=O)CC[C@H]2[C@@H]3C=C(Cl)C4=CC(=O)CC[C@]4(C)[C@H]3CC[C@@]21C [Chlormadinone acetate] (20 µM) | 1.01 | 1 | 0.994 | 0.974 | 1.04 (inactive) | 0.965 (inactive) | 0.931 (inactive) | 1.04 (inactive) | 1.02 (inactive) | 1.02 (inactive) | 0.995 (inactive) | 0.895 (inactive) |
| CC1=C(/C=C/C(C)=C/C=C/C(C)=C/C(=O)O)C(C)(C)CCC1 [Retinoic acid] (20 µM) | 1.05 | 0.973 | 1.1 | 1.04 | 0.947 (inactive) | 1.03 (inactive) | 1.03 (inactive) | 1.01 (inactive) | 1.02 (inactive) | 0.989 (inactive) | 1.01 (inactive) | 0.997 (inactive) |
| COc1cc2c(cc1OC)C(=O)C(CC1CCN(Cc3ccccc3)CC1)C2 (stereo not drawn) [Donepezil hydrochloride] (20 µM) | 1.2 | 1.23 | 1.02 | 0.917 | 1.53 (inactive) | 0.947 (inactive) | 1.03 (inactive) | 1.24 (inactive) | 2.04 (inactive) | 0.981 (inactive) | 1.21 (inactive) | 1.08 (inactive) |
| CCn1cc(C(=O)O)c(=O)c2cc(F)c(N3CCNC(C)C3)c(F)c21 (stereo not drawn) [Lomefloxacin hydrochloride] (20 µM) | 0.0338 | 0.0575 | 0.252 | 1.01 | 0.0674 (active) | 0.0603 (active) | 1.03 (inactive) | 0.781 (active) | 0.627 (active) | 0.166 (active) | 0.981 (inactive) | 1.03 (inactive) |
| N=C(N)c1ccc(OCCCCCOc2ccc(C(=N)N)cc2)cc1 [Pentamidine isethionate] (20 µM) | 1.15 | 1.05 | 0.985 | 1.35 | 0.984 (inactive) | 0.79 (inactive) | 0.365 (active) | 0.993 (inactive) | 0.914 (inactive) | 0.825 (inactive) | 1.01 (inactive) | 0.38 (active) |
| CCC[C@@H]1C[C@@H](C(=O)N[C@@H]([C@H]2O[C@H](SC)[C@H](OP(=O)(O)O)[C@@H](O)[C@H]2O)[C@H](C)Cl)N(C)C1 [Clindamycin Phosphate] (20 µM) | 0.836 | 1.04 | 0.998 | 0.709 | 1.01 (inactive) | 0.917 (inactive) | 0.844 (inactive) | 1.02 (inactive) | 1.01 (inactive) | 0.987 (inactive) | 0.999 (inactive) | 0.86 (inactive) |
| CN(C)[C@@H]1C(=O)C(C(N)=O)=C(O)[C@@]2(O)C(=O)C3=C(O)c4c(O)ccc(Cl)c4[C@@H](O)[C@H]3C[C@@H]12 [Demeclocycline hydrochloride] (20 µM) | 0 | 0.0384 | 0.0385 | 0.802 | 0.107 (active) | 0.0455 (active) | 0.319 (active) | 0.239 (active) | 0.472 (active) | 0.225 (active) | 0.547 (active) | 0.364 (active) |
| O=C(O[C@@H]1C[C@@H]2C[C@H]3C[C@H](C1)N2CC3=O)c1c[nH]c2ccccc12 [Dolasetron mesilate] (20 µM) | 0.968 | 0.994 | 0.986 | 1.07 | 0.981 (inactive) | 1 (inactive) | 1.02 (inactive) | 0.942 (inactive) | 0.991 (inactive) | 0.979 (inactive) | 0.989 (inactive) | 1.04 (inactive) |
| Nc1nc(NC2CC2)c2ncn([C@H]3C=C[C@@H](CO)C3)c2n1 [Abacavir sulfate] (20 µM) | 1.25 | 1.05 | 1.02 | 1.02 | 1.04 (inactive) | 0.969 (inactive) | 0.953 (inactive) | 1.03 (inactive) | 1.04 (inactive) | 0.969 (inactive) | 0.992 (inactive) | 0.935 (inactive) |
| CC(C)c1nc(N(C)S(C)(=O)=O)nc(-c2ccc(F)cc2)c1/C=C/[C@@H](O)C[C@@H](O)CC(=O)O [Rosuvastatin] (20 µM) | 0.904 | 1.22 | 1.02 | 1.01 | 0.953 (inactive) | 1.03 (inactive) | 0.989 (inactive) | 1.06 (inactive) | 1 (inactive) | 0.951 (inactive) | 0.989 (inactive) | 1 (inactive) |
| CC(=O)Oc1ccc(C(c2ccc(OC(C)=O)cc2)c2ccccn2)cc1 [Bisacodyl] (20 µM) | 0.976 | 0.978 | 0.993 | 0.731 | 1.06 (inactive) | 0.942 (inactive) | 0.988 (inactive) | 0.967 (inactive) | 1.02 (inactive) | 1 (inactive) | 0.998 (inactive) | 0.954 (inactive) |
| C=C1/C(=C\C=C2/CCC[C@]3(C)[C@@H]([C@H](C)/C=C/[C@@H](O)C4CC4)CC[C@@H]23)C[C@@H](O)C[C@@H]1O [Calcipotriene] (20 µM) | 1.07 | 0.96 | 1.02 | 1.3 | 1.02 (inactive) | 0.952 (inactive) | 1.01 (inactive) | 1.01 (inactive) | 1.01 (inactive) | 0.969 (inactive) | 1 (inactive) | 0.981 (inactive) |
| CC(C)[C@H](N)C(=O)OCC(CO)OCn1cnc2c(=O)nc(N)[nH]c21 (stereo partly drawn) [Valganciclovir hydrochloride] (20 µM) | 1.1 | 0.991 | 1.03 | 0.987 | 0.998 (inactive) | 0.983 (inactive) | 0.964 (inactive) | 1.01 (inactive) | 1.01 (inactive) | 1.01 (inactive) | 1.01 (inactive) | 0.926 (inactive) |
| CCCCOc1ccc(C(=O)CCN2CCCCC2)cc1 [Dyclonine hydrochloride] (20 µM) | 1.17 | 0.992 | 0.966 | 1.22 | 1 (inactive) | 0.989 (inactive) | 0.947 (inactive) | 0.989 (inactive) | 0.995 (inactive) | 0.995 (inactive) | 0.984 (inactive) | 0.936 (inactive) |
| NC(=O)c1cnccn1 [Pyrazinamide] (20 µM) | 0.992 | 1.04 | 1 | 1.12 | 0.957 (inactive) | 1.04 (inactive) | 0.958 (inactive) | 1.01 (inactive) | 1 (inactive) | 0.98 (inactive) | 1.01 (inactive) | 0.906 (inactive) |
| CC(=O)[C@@]1(O)CC[C@H]2[C@@H]3C[C@H](C)C4=CC(=O)C=C[C@]4(C)[C@@]3(F)[C@@H](O)C[C@@]21C [Fluorometholone] (20 µM) | 1.02 | 0.986 | 1.01 | 1.14 | 1.05 (inactive) | 1.05 (inactive) | 1.08 (inactive) | 0.992 (inactive) | 0.968 (inactive) | 0.957 (inactive) | 0.983 (inactive) | 1.14 (inactive) |
